Assay results reported in the supplement of paper PMC7595190.

How the values were obtained:
Assay in all cases: CellTox Green cytotoxicity fluorescence relative to DMSO vehicle (fold of vehicle RFU); higher = more cell death (loss of membrane integrity), active = 2 or more
[1] = system: CMK
How it was run: (§1)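 CellTox Green reagent was added when MV4-11, CMK and Kasumi-1 cells were seeded at 4.0 × 10^4 cells per well, and single compounds from the Selleckchem apoptosis library were added at final 0.01, 0.1 and 1 µM in DMSO (vehicle 0.1% DMSO). Fluorescence at Ex 485 nm and Em 520 nm was read after 24, 48 and 72 h at 37 °C, 5% CO2. The reported cytotoxicity corresponds to loss of membrane integrity, given as fold of the DMSO vehicle.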

[2] = system: Kasumi-1
How it was run: as §1

[3] = system: MV4-11
How it was run: as §1

Measured: CellTox Green cytotoxicity fluorescence

O=C1CCC(N2C(=O)c3ccccc3C2=O)C(=O)N1 (centres undefined) [Thalidomide]
inactive: [1]; 0.01 µM, 24 h 0.979 | [1]; 0.01 µM, 48 h 0.985 | [1]; 0.01 µM, 72 h 0.989 | [1]; 0.1 µM, 24 h 0.945 | [1]; 0.1 µM, 48 h 0.95 | [1]; 0.1 µM, 72 h 0.986 | [1]; 1 µM, 24 h 0.982 | [1]; 1 µM, 48 h 0.962 | [1]; 1 µM, 72 h 1.19 | [2]; 0.01 µM, 24 h 0.98 | [2]; 0.01 µM, 48 h 0.96 | [2]; 0.01 µM, 72 h 0.95 | [2]; 0.1 µM, 24 h 0.938 | [2]; 0.1 µM, 48 h 0.934 | [2]; 0.1 µM, 72 h 0.908 | [2]; 1 µM, 24 h 0.972 | [2]; 1 µM, 48 h 0.981 | [2]; 1 µM, 72 h 0.997

CC1(C)CC[C@]2(NC(=O)C(C)(F)F)CC[C@]3(C)[C@H](C(=O)C=C4[C@@]5(C)C=C(C#N)C(=O)C(C)(C)[C@@H]5CC[C@]43C)[C@@H]2C1 [Omaveloxolone]
inactive: [1]; 0.01 µM, 24 h 0.972 | [1]; 0.01 µM, 48 h 0.97 | [1]; 0.01 µM, 72 h 1 | [1]; 0.1 µM, 24 h 0.98 | [1]; 0.1 µM, 48 h 0.952 | [1]; 0.1 µM, 72 h 0.762 | [1]; 1 µM, 72 h 1.56 | [2]; 0.01 µM, 24 h 0.94 | [2]; 0.01 µM, 48 h 0.95 | [2]; 0.01 µM, 72 h 0.898 | [2]; 0.1 µM, 24 h 0.971 | [2]; 0.1 µM, 48 h 1 | [2]; 0.1 µM, 72 h 0.946 | [2]; 1 µM, 24 h 1.11 | [2]; 1 µM, 48 h 1.34 | [2]; 1 µM, 72 h 1.34
active: [1]; 1 µM, 24 h 2.13 | [1]; 1 µM, 48 h 2.33

COc1ccc(CCNCc2ccc(OCc3ccc(Cl)nc3)c(OC)c2)cc1OC
inactive: [1]; 0.01 µM, 24 h 0.968 | [1]; 0.01 µM, 48 h 0.978 | [1]; 0.01 µM, 72 h 0.979 | [1]; 0.1 µM, 24 h 0.96 | [1]; 0.1 µM, 48 h 0.955 | [1]; 0.1 µM, 72 h 0.961 | [1]; 1 µM, 24 h 0.94 | [1]; 1 µM, 48 h 0.968 | [1]; 1 µM, 72 h 0.996 | [2]; 0.01 µM, 24 h 0.943 | [2]; 0.01 µM, 48 h 0.942 | [2]; 0.01 µM, 72 h 0.931 | [2]; 0.1 µM, 24 h 0.953 | [2]; 0.1 µM, 48 h 0.936 | [2]; 0.1 µM, 72 h 0.949 | [2]; 1 µM, 24 h 0.975 | [2]; 1 µM, 48 h 0.987 | [2]; 1 µM, 72 h 0.979

CC(C)CC(NC(=O)C(Cc1ccccc1)CC(O)C(Cc1ccccc1)NC(=O)OC(C)(C)C)C(=O)NC(Cc1ccccc1)C(N)=O (centres undefined)
inactive: [1]; 0.01 µM, 24 h 1 | [1]; 0.01 µM, 48 h 1 | [1]; 0.01 µM, 72 h 1.03 | [1]; 0.1 µM, 24 h 0.943 | [1]; 0.1 µM, 48 h 0.922 | [1]; 0.1 µM, 72 h 0.899 | [1]; 1 µM, 24 h 0.947 | [1]; 1 µM, 48 h 0.949 | [1]; 1 µM, 72 h 0.919 | [2]; 0.01 µM, 24 h 0.952 | [2]; 0.01 µM, 48 h 0.963 | [2]; 0.01 µM, 72 h 0.962 | [2]; 0.1 µM, 24 h 0.943 | [2]; 0.1 µM, 48 h 0.974 | [2]; 0.1 µM, 72 h 0.946 | [2]; 1 µM, 24 h 0.912 | [2]; 1 µM, 48 h 0.993 | [2]; 1 µM, 72 h 1 | [3]; 0.01 µM, 24 h 0.952 | [3]; 0.01 µM, 48 h 0.964 | [3]; 0.01 µM, 72 h 0.968 | [3]; 0.1 µM, 24 h 0.937 | [3]; 0.1 µM, 48 h 0.952 | [3]; 0.1 µM, 72 h 0.944 | [3]; 1 µM, 24 h 0.919 | [3]; 1 µM, 48 h 0.947 | [3]; 1 µM, 72 h 0.967

O=C1C(=O)N(Cc2ccc(Cl)c(Cl)c2)c2ccccc21 [Apoptosis Activator 2]
inactive: [1]; 0.01 µM, 24 h 1.01 | [1]; 0.01 µM, 48 h 1.02 | [1]; 0.01 µM, 72 h 1.01 | [1]; 0.1 µM, 24 h 1.03 | [1]; 0.1 µM, 48 h 1.04 | [1]; 0.1 µM, 72 h 1.02 | [1]; 1 µM, 24 h 0.981 | [1]; 1 µM, 48 h 1.01 | [1]; 1 µM, 72 h 0.986 | [2]; 0.01 µM, 24 h 0.997 | [2]; 0.01 µM, 48 h 1 | [2]; 0.01 µM, 72 h 1.01 | [2]; 0.1 µM, 24 h 1 | [2]; 0.1 µM, 48 h 0.985 | [2]; 0.1 µM, 72 h 0.971 | [2]; 1 µM, 24 h 1.02 | [2]; 1 µM, 48 h 1.04 | [2]; 1 µM, 72 h 1.04

CN(C)CCCCC(=O)Nc1ccc(NC(=S)NC(=O)c2ccc(C(C)(C)C)cc2)cc1 [Tenovin-6]
inactive: [1]; 0.01 µM, 24 h 0.978 | [1]; 0.01 µM, 48 h 0.97 | [1]; 0.01 µM, 72 h 0.94 | [1]; 0.1 µM, 24 h 1 | [1]; 0.1 µM, 48 h 0.991 | [1]; 0.1 µM, 72 h 0.973 | [1]; 1 µM, 24 h 1.01 | [1]; 1 µM, 48 h 1.03 | [1]; 1 µM, 72 h 0.875 | [2]; 0.01 µM, 24 h 0.99 | [2]; 0.01 µM, 48 h 0.965 | [2]; 0.01 µM, 72 h 0.966 | [2]; 0.1 µM, 24 h 0.947 | [2]; 0.1 µM, 48 h 0.912 | [2]; 0.1 µM, 72 h 0.879 | [2]; 1 µM, 24 h 0.958 | [2]; 1 µM, 48 h 1 | [2]; 1 µM, 72 h 1.01 | [3]; 0.01 µM, 24 h 1 | [3]; 0.01 µM, 48 h 0.993 | [3]; 0.01 µM, 72 h 0.989 | [3]; 0.1 µM, 24 h 0.986 | [3]; 0.1 µM, 48 h 0.964 | [3]; 0.1 µM, 72 h 0.952 | [3]; 1 µM, 24 h 1.02 | [3]; 1 µM, 48 h 1.02 | [3]; 1 µM, 72 h 1.05

COc1cc(C(=O)O)ccc1NC(=O)[C@@H]1N[C@@H](CC(C)(C)C)[C@](C#N)(c2ccc(Cl)cc2F)[C@H]1c1cccc(Cl)c1F [Idasanutlin]
inactive: [1]; 0.01 µM, 24 h 0.938 | [1]; 0.01 µM, 48 h 0.944 | [1]; 0.01 µM, 72 h 0.96 | [1]; 0.1 µM, 24 h 0.943 | [1]; 0.1 µM, 48 h 0.953 | [1]; 0.1 µM, 72 h 1.01 | [1]; 1 µM, 24 h 0.963 | [1]; 1 µM, 48 h 1.01 | [1]; 1 µM, 72 h 0.933 | [2]; 0.01 µM, 24 h 1.01 | [2]; 0.01 µM, 48 h 0.971 | [2]; 0.01 µM, 72 h 0.962 | [2]; 0.1 µM, 24 h 0.966 | [2]; 0.1 µM, 48 h 0.949 | [2]; 0.1 µM, 72 h 0.947 | [2]; 1 µM, 24 h 1.01 | [2]; 1 µM, 48 h 1.03 | [2]; 1 µM, 72 h 1.03
